Laboratory results from ChEMBL document CHEMBL1157539, “Thousands of chemical starting points for antimalarial lead identification” (Nature, 2010).

Experiments:
Assay type in all cases: functional
Plasmodium falciparum [1] = assay: GSK_TCMDC: Inhibition of Plasmodium falciparum 3D7 in whole red blood cells, using parasite LDH activity as an index of growth. Test compounds present at 2uM
Plasmodium falciparum [2] = assay: GSK_TCMDC: Inhibition of Plasmodium falciparum Dd2 in whole red blood cells, using parasite LDH activity as an index of growth. Test compounds present at 2uM
HepG2 = assay: GSK_TCMDC: Percent inhibition of human HepG2 cell line. Test compounds present at 10uM.

SMILES | Inhibition (Plasmodium falciparum [1]) | Inhibition (Plasmodium falciparum [2]) | Inhibition (HepG2)
COc1ccc(C2CC(=O)C3=C(C2)NC(C)=C(C(=O)OC(C)C)C3c2ccc(O)cc2)cc1OC (stereo not drawn) | 99% | 98% | 0%
CCCN(Cc1nnc(-c2ccco2)o1)C(=O)C1CCN(c2ncc(C(F)(F)F)cc2Cl)CC1 | 98% | 92% | 19%
CCNc1cc(C)nc(Nc2ccc(NC(=O)c3ccccc3)cc2)n1 | 100% | 63% | 41%
CN1CCC(N2CCN(Cc3ccc(-c4ccc(-c5nc6cc(F)ccc6[nH]5)s4)cc3)CC2)CC1.O=C(O)C(F)(F)F | 100% | 100% | 62%
Fc1ccccc1COc1ccc(Nc2ncnc3ccc(I)cc23)cc1Cl | 90% | 37% | 17%
COc1ccc(Nc2nccc(N3CCC(NC(=O)c4cccc(NC(C)=O)c4)C3)n2)cc1 (stereo not drawn) | 92% | 84% | 0%
O=C(Nc1ccccc1)Nc1cccc(-c2ccc(-c3nc4cc(C(F)(F)F)ccc4[nH]3)cc2)c1 | 100% | 37% | 48%
O=C(O)C(F)(F)F.c1cc(OCCN2CCCC2)ccc1CNC1CCN(CC2CCCCC2)CC1 | 100% | 54% | 15%
Cc1ccc2[nH]c(C)cc(=NN=Cc3ccccc3Cl)c2c1 | 100% | 62% | 6%
CC(C)c1sc(N2CCCCC2)nc1C(=O)Nc1ccc(F)cc1C(F)(F)F.O=C(O)C(F)(F)F | 100% | 98% | 0%
CCN(CC)CCOC(=O)c1ccc(NC(=O)c2cc(-c3ccc(C)cc3)nc3ccccc23)cc1.Cl | 97% | 12% | 22%
